Common to all, as to experiment: DAPPL (digital affinity profiling via proximity ligation, sequencing); 10 mM Tris-HCl pH 7.5, 50 mM NaCl, 1 mM DTT, 4% glycerol, room temperature, 30 min; GST-TFs on glutathione beads, 16-mer random dsDNA library, 0.1% formaldehyde crosslink after washing; high values mean tight binding
What all share (conditions): protein: recombinant; tags: N-terminal GST; dsDNA, one strand shown

The target in experiment [1] is T1, ELK1 (Homo sapiens, UniProt P19419 1-428).
T1 sequence: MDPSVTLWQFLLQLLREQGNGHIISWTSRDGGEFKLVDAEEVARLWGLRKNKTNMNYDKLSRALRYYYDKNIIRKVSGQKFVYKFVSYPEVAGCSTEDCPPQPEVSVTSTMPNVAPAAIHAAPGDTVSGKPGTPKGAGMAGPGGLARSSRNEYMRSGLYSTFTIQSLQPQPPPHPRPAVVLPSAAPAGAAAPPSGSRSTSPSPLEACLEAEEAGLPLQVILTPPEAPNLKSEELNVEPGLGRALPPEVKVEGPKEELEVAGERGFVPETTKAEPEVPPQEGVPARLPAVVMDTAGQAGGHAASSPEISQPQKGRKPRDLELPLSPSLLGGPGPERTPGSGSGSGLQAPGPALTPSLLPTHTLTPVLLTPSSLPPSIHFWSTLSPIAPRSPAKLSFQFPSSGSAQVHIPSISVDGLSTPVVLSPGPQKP
In outline: (§1)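 GST fusions of human transcription factors were expressed in yeast and captured with glutathione beads. Once given DNA barcodes and pooled alongside a tag-only sample, they were incubated for 30 min at room temperature with 200 nmole of a random double-stranded 16-mer DNA library in Tris/NaCl/DTT/glycerol buffer, then washed, crosslinked (0.1% formaldehyde), proximity-ligated, PCR-amplified and sequenced on an Illumina NextSeq500. The binding signal of each hexamer is its read frequency for a factor divided by its frequency for the tag-only sample.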

Experiment [2] has as its target T2, GABPA (Homo sapiens, UniProt Q06546 1-454).
T2 sequence: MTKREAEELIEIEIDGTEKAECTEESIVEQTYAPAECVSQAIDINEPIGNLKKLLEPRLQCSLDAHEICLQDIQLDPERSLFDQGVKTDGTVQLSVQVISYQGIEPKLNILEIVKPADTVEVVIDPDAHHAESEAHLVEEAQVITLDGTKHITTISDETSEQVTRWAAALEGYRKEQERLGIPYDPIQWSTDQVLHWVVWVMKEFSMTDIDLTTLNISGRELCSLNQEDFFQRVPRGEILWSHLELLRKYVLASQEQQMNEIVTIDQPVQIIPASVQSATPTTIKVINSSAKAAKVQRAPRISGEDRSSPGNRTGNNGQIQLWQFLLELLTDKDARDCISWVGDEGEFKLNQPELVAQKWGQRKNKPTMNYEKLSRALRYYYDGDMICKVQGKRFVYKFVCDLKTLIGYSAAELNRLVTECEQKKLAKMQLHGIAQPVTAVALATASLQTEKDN
In outline: as §1

The target of experiment [3] is T3, ERG (Homo sapiens, UniProt P11308 1-479).
T3 sequence: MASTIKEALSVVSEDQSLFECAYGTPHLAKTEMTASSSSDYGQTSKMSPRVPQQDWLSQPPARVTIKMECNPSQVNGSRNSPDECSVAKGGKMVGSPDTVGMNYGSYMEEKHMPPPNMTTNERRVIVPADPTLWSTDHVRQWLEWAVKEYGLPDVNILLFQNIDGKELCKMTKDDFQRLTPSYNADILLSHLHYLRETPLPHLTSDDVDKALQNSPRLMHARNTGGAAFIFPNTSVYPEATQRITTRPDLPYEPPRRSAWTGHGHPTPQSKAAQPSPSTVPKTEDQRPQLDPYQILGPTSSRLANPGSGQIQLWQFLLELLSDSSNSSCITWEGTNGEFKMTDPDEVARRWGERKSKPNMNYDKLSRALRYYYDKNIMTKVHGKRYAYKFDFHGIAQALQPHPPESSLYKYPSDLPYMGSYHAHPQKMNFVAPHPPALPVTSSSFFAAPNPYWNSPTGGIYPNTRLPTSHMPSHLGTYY
An outline of the steps: as §1

Experiment [4] addresses ELF1 (Homo sapiens, UniProt P32519 1-619). An outline of the steps: as §1
Experiment [5] has as its target T4, EHF (Homo sapiens, UniProt Q9NZC4 1-300).
T4 sequence: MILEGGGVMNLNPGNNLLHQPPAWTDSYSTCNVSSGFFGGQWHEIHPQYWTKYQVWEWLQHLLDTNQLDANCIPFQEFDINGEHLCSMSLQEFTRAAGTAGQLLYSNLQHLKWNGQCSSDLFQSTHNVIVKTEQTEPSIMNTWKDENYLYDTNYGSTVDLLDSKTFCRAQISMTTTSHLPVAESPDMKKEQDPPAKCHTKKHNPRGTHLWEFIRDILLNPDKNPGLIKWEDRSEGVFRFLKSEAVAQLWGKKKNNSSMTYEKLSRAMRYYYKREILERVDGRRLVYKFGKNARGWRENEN
An outline of the steps: as §1

Experiment [6] addresses SPI1 (Homo sapiens, UniProt P17947 1-270). In outline:
as §1

Experiment [7] concerns the target SPIB (Homo sapiens, UniProt Q01892 1-262). In outline: as §1
In experiment [8] the target is T5, FEV (Homo sapiens, UniProt Q99581 1-238).
T5 sequence: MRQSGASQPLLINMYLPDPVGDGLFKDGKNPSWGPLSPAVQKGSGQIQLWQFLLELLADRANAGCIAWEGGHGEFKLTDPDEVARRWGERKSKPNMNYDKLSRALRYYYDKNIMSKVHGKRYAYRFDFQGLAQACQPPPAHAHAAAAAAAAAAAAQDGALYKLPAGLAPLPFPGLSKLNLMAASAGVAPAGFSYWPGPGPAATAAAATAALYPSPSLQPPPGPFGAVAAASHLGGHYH
An outline of the steps: as §1

The target in experiment [9] is ETV5 (Homo sapiens, UniProt P41161 1-510). In outline: as §1
ETV5, sequence (P41161 whole entry): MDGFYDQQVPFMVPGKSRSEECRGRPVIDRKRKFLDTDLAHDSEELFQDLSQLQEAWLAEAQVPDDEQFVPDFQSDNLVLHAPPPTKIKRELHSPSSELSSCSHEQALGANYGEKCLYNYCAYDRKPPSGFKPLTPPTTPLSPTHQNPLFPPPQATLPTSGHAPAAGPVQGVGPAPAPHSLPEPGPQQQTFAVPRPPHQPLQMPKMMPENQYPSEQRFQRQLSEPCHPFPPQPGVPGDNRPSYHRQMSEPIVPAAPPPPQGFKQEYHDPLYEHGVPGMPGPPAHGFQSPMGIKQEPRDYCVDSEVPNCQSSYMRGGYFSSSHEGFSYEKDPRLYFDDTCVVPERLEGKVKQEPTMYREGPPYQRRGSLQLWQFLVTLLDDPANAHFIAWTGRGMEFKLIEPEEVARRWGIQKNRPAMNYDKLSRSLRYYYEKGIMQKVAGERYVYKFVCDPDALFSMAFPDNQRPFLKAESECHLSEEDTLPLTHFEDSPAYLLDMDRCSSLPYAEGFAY
The target in experiment [10] is ELF4 (Homo sapiens, UniProt Q99607 1-663). An outline of the steps: as §1
ELF4, sequence (Q99607 whole entry): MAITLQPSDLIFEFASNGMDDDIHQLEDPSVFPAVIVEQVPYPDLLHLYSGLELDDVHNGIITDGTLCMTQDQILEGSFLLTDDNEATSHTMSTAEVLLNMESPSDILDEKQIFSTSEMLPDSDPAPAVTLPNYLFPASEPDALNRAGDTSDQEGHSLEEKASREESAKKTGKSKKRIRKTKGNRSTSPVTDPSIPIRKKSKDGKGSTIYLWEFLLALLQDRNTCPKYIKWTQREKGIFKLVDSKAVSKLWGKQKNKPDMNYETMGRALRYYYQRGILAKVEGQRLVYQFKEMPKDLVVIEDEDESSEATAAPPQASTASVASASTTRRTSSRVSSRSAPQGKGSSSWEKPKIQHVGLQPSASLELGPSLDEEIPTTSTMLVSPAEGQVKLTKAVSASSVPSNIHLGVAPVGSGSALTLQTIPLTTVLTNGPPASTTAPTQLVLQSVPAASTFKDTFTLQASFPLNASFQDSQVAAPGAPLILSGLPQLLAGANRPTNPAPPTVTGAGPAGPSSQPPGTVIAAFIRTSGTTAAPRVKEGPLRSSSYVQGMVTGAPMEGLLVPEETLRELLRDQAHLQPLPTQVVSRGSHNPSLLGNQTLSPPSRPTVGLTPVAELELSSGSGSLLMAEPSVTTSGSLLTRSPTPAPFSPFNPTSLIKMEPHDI

ELF1, sequence (P32519 whole entry): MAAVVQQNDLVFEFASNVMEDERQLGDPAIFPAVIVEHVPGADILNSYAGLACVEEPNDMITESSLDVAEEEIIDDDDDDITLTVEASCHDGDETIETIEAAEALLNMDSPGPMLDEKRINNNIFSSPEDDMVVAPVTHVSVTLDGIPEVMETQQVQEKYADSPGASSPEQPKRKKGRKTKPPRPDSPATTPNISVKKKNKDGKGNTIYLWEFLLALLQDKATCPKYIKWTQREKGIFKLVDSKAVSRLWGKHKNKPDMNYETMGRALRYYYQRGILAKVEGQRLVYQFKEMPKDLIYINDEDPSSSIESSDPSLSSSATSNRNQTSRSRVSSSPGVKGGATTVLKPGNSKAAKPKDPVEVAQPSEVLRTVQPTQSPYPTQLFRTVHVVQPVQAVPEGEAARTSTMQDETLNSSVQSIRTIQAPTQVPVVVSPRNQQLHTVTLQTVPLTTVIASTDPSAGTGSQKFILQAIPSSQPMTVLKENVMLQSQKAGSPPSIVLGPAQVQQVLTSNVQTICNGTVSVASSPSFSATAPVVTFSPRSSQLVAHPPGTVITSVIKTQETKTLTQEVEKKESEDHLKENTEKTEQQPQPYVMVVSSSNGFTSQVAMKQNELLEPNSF
SPIB, sequence (Q01892 whole entry): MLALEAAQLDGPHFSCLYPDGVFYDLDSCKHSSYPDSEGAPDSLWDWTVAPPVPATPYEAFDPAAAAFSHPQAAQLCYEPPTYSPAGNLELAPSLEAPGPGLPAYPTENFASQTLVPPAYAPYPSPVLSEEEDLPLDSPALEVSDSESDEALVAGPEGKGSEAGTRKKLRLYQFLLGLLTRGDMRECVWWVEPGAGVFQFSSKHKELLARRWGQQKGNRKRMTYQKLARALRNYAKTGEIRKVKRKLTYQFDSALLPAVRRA

In the case of CATCAT, the binding signal in [1] is 1.06 fold enrichment (6-mer frequency, TF over GST control); in experiment [2] it was 1.09 fold enrichment (6-mer frequency, TF over GST control); in experiment [3] it was 1.08 fold enrichment (6-mer frequency, TF over GST control); in experiment [4] it was 1.15 fold enrichment (6-mer frequency, TF over GST control); in experiment [5] it was 1.07 fold enrichment (6-mer frequency, TF over GST control); in experiment [6] it was 1.11 fold enrichment (6-mer frequency, TF over GST control). In addition, the binding signal in experiment [7] was 1.09 fold enrichment (6-mer frequency, TF over GST control); in experiment [8], 1.09 fold enrichment (6-mer frequency, TF over GST control); in [9] it was 1.09 fold enrichment (6-mer frequency, TF over GST control); in experiment [10] it was 1.07 fold enrichment (6-mer frequency, TF over GST control).

The values above are taken from PMC7862700, “An all-to-all approach to the identification of sequence-specific readers for epigenetic DNA modifications on cytosine”.
